Data from PubChem BioAssay AID588413 (Sanford-Burnham Center for Chemical Genomics, 2011).
About 2,500 (0.74%) of roughly 340,000 compounds were called active. Shown is part of a subset that was picked to be rich in actives. Unmarked numbers belong to inactive results.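 The calls were made as follows: active = inhibition above about 55% (limit read from the data); inactive = the rest.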

Experiment: blockers of Gli reporter signaling – luciferase luminescence, Sufu-KO-LIGHT cells, uHTS, primary screen (AID 588413);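 also: 0% = DMSO-treated cells and 100% = wells with medium but no cells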
Settings: Sufu-KO-LIGHT fibroblasts, at 5 µM, active compounds read high
With CCCCCCCCCCCCn1ccc(=N)cc1 the inhibition was 87.5% (active).
In the case of CCC(C)(O)C(=O)OC1C(=O)OC2CC3C(C)=CC(=O)C(O)C3(C)C3C4(O)OCC23C1C(C)C4O (stereo not given), the inhibition is reported as 82% (active).
For CCOc1cccc(=NC2CCCCC2)c2c(C)[nH]c(C)c12, the inhibition was 79% (active).
In the case of COc1ccc(-c2nn(CCC#N)cc2C(=O)Nc2ccc(C(C)=O)cc2)cc1, the inhibition is reported as -28.4%.
CC1=C2C(=O)C3C(CC=C4CC(OC5OC(O)C(O)C(O)C5CO)CCC43C)C2CCC12OC1CC(C)CNC1C2C (stereo not given) showed an inhibition of -0.71%.
Compound CNC(=O)Nc1ccc(C(O)(C(=O)OC)C(F)(F)F)cc1 (stereo not given) has an inhibition of 11.8%.
Work on Cc1cc(C)c2c(c1)NP(=S)(c1ccccc1)N2 (stereo not given) yielded an inhibition of -6.68%.
COC(=O)COc1cc(C)cc2oc(=O)c3c(c12)CCCC3 showed an inhibition of -1.17%.
Compound COC(=O)C1=C(c2cc3ccccc3s2)C[C@@H]2CC[C@H]1N2C(=O)NC(C)C has an inhibition of 9.18%.
In the case of CCOP(=O)(OCC)C(NC(=O)c1ccc(C)cc1)C(Cl)(Cl)Cl (stereo not given), the inhibition is reported as 2.77%.
For CC(C)CN1CCN(Cc2ccccc2C(F)(F)F)CC1CCO (stereo not given), the inhibition was 20.7%.
N[C@@H](Cc1c[nH]c2ccccc12)c1nnc(SCc2c(F)cccc2Cl)o1 gave an inhibition of -1.34%.
For CC[C@H]1CC2CN3CCc4c([nH]c5ccccc45)C(C(=O)OC)(C2)C13 (stereo not given in full), the inhibition was 8.02%.
With O=C1C2(Cl)C3(Cl)C4(Cl)C(Cl)(Cl)C5(Cl)C3(Cl)C1(Cl)C5(Cl)C24Cl (stereo not given) the inhibition was -3.44%.
COc1cc(-n2c(=S)[nH]c3ccc(C)cc3c2=O)c(Cl)cc1Cl showed an inhibition of -14.6%.
Compound Cc1ccnc(-n2c(C)cc(/C=C3\C(=O)NC(=S)N(C)C3=O)c2C)c1 has an inhibition of 7.71%.
In the case of CN(C)CC1Oc2ccccc2OC1(O)c1ccccc1 (stereo not given), the inhibition is reported as -3.73%.
In the case of CCOP(=O)(OCC)C(NC(=O)c1ccc(OC)cc1)C(Cl)(Cl)Cl (stereo not given), the inhibition is reported as -2.69%.
COc1ccc(NC(=O)c2cn(CCC#N)nc2-c2ccc([N+](=O)[O-])cc2)cc1 gave an inhibition of 6.35%.
Compound CC(C)Nc1nc(Cl)nc(NC(C)C)n1 has an inhibition of 1.26%.
Work on O=C(O)CCn1cc(C=C2C(=O)NC(=S)NC2=O)c(-c2cccc(Br)c2)n1 yielded an inhibition of -2.59%.
In the case of CC(=O)OC1C2(CC3N4C(=O)C5(CO)SSC4(CC31O)C(=O)N5C)OC(C)C(C)(C)C2=O (stereo not given), the inhibition is reported as 85.7% (active).
For C=CCN(CC=C)C(=O)Nc1ccc(OCC)cc1, the inhibition was -12.4%.
O=C1NC(=O)C(CCc2ccccn2)(Cc2cccc(Cl)c2Cl)C(=O)N1c1ccc(Br)cc1 (stereo not given) gave an inhibition of 0.16%.
CCN(CC)CCOC(=O)c1cc2cc(COC)ccc2o1 showed an inhibition of 0.39%.
Compound O=C1/C(=C\c2ccc3c(c2)OCO3)N2CCC1CC2 has an inhibition of 16.5%.
With CCOc1ccc(-c2cc(C)[n+](CCN(CC)CC)c(-c3ccc(OCC)cc3)c2)cc1 the inhibition was 77.8% (active).
For CC1=CC(=Cc2sc3ccccc3[n+]2C)C=C(C)O1, the inhibition was 80.9% (active).
O=C(C1CC(=O)N(C2CCCC2)C1)N1CCC2(CC1)OCCO2 (stereo not given) showed an inhibition of -2.84%.
Work on Cc1ccccc1NC(=O)COC(=O)c1cc(C)n(C2CC2)c1C yielded an inhibition of 0.92%.
